# Bioassay records (PubChem)
# Giardia killer = Giardia lamblia killing | Giardia lamblia trophozoite viability | activity change, % at 7.66 µM, hits read low | 0.15% of 340,000 active | AID 540267; in the data active = activity change below about -80%; inconclusive = between about -30% and that limit;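 also: parasites exposed to compound for two days anaerobically before the ATP read; % is scaled to controls: 0 for no effect and ±100 for the full control effect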
#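 Trophozoite viability was measured as ATP-dependent luminescence, read 15-30 min after reagent addition. Before that, parasites at 100 cells/well were exposed to compounds for 48 h, anaerobically, at 37 deg C.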
# TGFb inhibitor = TGF-b pathway inhibition; HepG2 CAGA-GFP TGF-b/SMAD3 reporter, GFP fluorescence, 18 h; TGF-beta stimulated, 500 pg/mL final; Potency, µM (doses to about 46.1 µM), without a hit: at the highest dose activity, negative = inhibition, most hits filed as inhibitors; 1.2% of 410,000 active; also: potency is read from the fitted curve at half-maximal effect; % is scaled to controls: 0 for no effect and ±100 for the full control effect; nearly all actives have a fitted effect of over 65% in size
#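 Using HEPG2 CAGA-GFP reporter cells at 1000 cells/well, we pinned test compounds, stimulated with recombinant TGF-beta (500 pg/mL final) and measured total well GFP after 18 h.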
# HT1080-NT tox = kills 2HG-producing HT-1080-NT fibrosarcoma cells. HT-1080-NT fibrosarcoma viability, CellTiter-Glo ATP luminescence, 48 h. Potency, µM (highest dose often 46.1 µM), for inactives: at the top dose activity, negative = less viability, hits mostly cytotoxic. 1.6% of 360,000 active;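 also: NT is the 2HG producing partner of a matched IDH1 knockdown line; potency is read from the fitted curve at half-maximal effect; 0% = DMSO-treated cells and -100% = media-only wells without cells; nearly all actives have a fitted effect of over 55% in size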
#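 HT-1080-NT; 750 cells/well; 5% FBS RPMI; 48 h compound, 37 degrees C; CellTiter-Glo luminescence; curve fitting and curve-class assignment.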
# IL1B secr inh = blocks inflammasome-driven IL-1 beta release; activity change, % at 57.5 µM; 4.7% of 360,000 active; THP-1 LPS/ATP IL-1B secretion, AlphaLISA, 16 h; stronger effect = lower value; in the data active = activity change below about -50%; inconclusive = mostly about -30% to -49%; also: % is scaled to controls: 0 for no effect and ±100 for the full control effect
#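 Secreted IL-1B measured by AlphaLISA bead assay after 16 h compound exposure of THP-1 cells; compounds (final up to 57.5 uM) added 1 h before LPS (250 ng/mL) and ATP (1.25 mM) stimulation; lower signal means less secretion.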
# HepG2 tox = kills HepG2 cells in TGF-b inhibitor counter-screen; HepG2 CAGA-GFP viability, ATP luminescence, 18 h; Potency, µM (top dose mostly 46.1 µM), for inactives: top-dose activity change, negative = cytotoxicity, usual class: cytotoxic; 0.76% of 410,000 active; AID 588856; also: potency is read from the fitted curve at half-maximal effect
#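 CellTiter-Glo luminescence gave cytotoxicity after 18 hours at 37 degrees C. The cells were HepG2 CAGA-GFP in 1% FBS DMEM, stimulated with 500 pg/mL TGF-beta after compound addition. %Activity was normalised to no-cell wells (complete cell-killing) and DMSO (no toxicity), and curves were fitted and classified.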
# HT1080 IDH1KD tx = kills HT-1080 cells with IDH1 knockdown. 2% of 360,000 active. HT-1080 IDH1 knockdown viability, ATP luminescence, 48 h. Potency, µM (series often up to 46.1 µM), without a hit: at the top dose activity, negative = toxicity, actives largely listed as cytotoxic;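 also: potency is read from the fitted curve at half-maximal effect; 0% = DMSO wells and -100% = cell-free medium wells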
#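 Knockdown cells (IDH1KD HT-1080) received compounds 2 h after plating at 750 cells/well and were kept 48 h at 37 °C in 5% FBS RPMI. A CellTiter-Glo luminescence read gave % activity for curve fitting.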
# The depositor's hits bear a star; i = inactive; ? = inconclusive; · = no result shown. Shown are actives, neighbours in structure and some others; about 6.5% of the full set was active somewhere. Unless noted, calls follow the shape of the dose curve; as a rule, active = well fitted curve in the direction sought with a large enough effect; inconclusive = small, poorly fitted or top-dose-only effect, or another doubt; inactive = no such curve, though single readings can be large; an effect the other way counts as inactive or inconclusive.
SMILES,Giardia killer,TGFb inhibitor,HT1080-NT tox,IL1B secr inh,HepG2 tox,HT1080 IDH1KD tx
O=C(c1ccc(-c2cccc(C(F)(F)F)c2)o1)N1CCCCCCC1,41.8,?,10.7%,-4.8,-18.8%,0.3%
CC(=NNC(=S)N(Cc1ccccn1)Cc1ccccn1)c1cnccn1,14.8,?,?,104.4,-44.3%,0.581µM*
Cc1ccc(-n2ccc(=O)c(C(=O)Nc3ccc(S(=O)(=O)Nc4onc(C)c4C)cc3)n2)cc1,2.3,1.2%,11.3%,14.8,-9.9%,11.3%
Cc1nc2ccc(NC(=O)c3nn(CC(C)C)c(=O)c4ccccc34)cc2s1,3.2,-10.9%,0.1%,-85.5*,-4.3%,-13.6%
COC(C[C@@H]1O[C@@H]1[C@@H](O)[C@H](C)OCc1ccccc1)OC,3.6,-3.9%,28.3%,9.2,5.7%,11.7%
CN(C)CCNC(=O)COc1ccc(C23CC4CC(CC(C4)C2)C3)cc1,?,?,?,-59.2*,-88.6%,?
O=C(N/N=C/c1ccco1)c1ccn[nH]1,-9.2,8.8%,-1.2%,15.9,9.0%,1.1%
CCOc1ccc(OCCNC(=O)c2cc(C3CC3)nc3c2cnn3C(C)C)cc1,5.7,12.6µM*,-5.8%,?,-34.4%,-23.9%
C=CCc1ccccc1OCCNCc1ccccc1,-8.1,-5.4%,-1.4%,-91.2*,-12.0%,?
CC1(Cc2ccc(C(F)(F)F)o2)C(=O)Nc2cc(-c3ccc(F)cc3F)ccc21 (configuration not stated),·,?,?,-64.3*,20µM*,?
CCCCN(CC)CCCNC(=O)c1cc2c(=O)n(CC)c3ccccc3c2s1,22.3,12.6µM*,18.4µM*,-76.7*,-99.6%,29.1µM*
O=C(c1ccccc1)c1cccc(NC(=O)c2ccc(Br)o2)c1,-16.6,?,-20.5%,-64.3*,-11.0%,-23.7%
Cc1ccccc1-c1nc(CS(=O)(=O)CC(=O)Nc2c(C)cccc2C)c(C)o1,·,11.2µM*,·,·,-61.7%,·
COc1ccc(C(=O)Nc2c(-c3cccs3)c(=O)c3ccccc3n2C)cc1,-2.5,0.7%,-6.3%,-82.1*,-17.0%,-1.9%
C=CCN(Cc1nc(-c2ccc(OC)cc2)no1)C(=O)c1ccc2c(c1)OCO2,-0.7,?,-6.4%,14.3,5.1%,-2.9%
O=c1c2ccccc2nc(/C=C/c2ccc3c(c2)OCO3)n1CCCO,-10.8,?,?,-56.2*,-3.6%,6.51µM*
Cc1cccc(-n2nnnc2SCC(=O)NCCN2C(=O)CSC2=O)c1,-7.6,0.0%,3.2%,31.7,0.0%,9.5%
Cc1ccc(Cl)c(OCCCCN(C)Cc2ccccc2)c1,6.7,-0.9%,?,-56.9*,-63.2%,?
Cc1cccc(COCC(Cc2ccccc2)N2CCN(C(=O)c3ccc(Cl)c(Cl)c3)CCC2=O)c1 (configuration not stated),-5.5,?,-26.7%,-73.6*,-13.0%,?
Cc1ccc(S(=O)(=O)N2CCCCC2)cc1NC(=O)COC(=O)c1cccc(O)c1,·,9.3%,0.1%,29.0,11.2µM*,2.9%
Cc1ccccc1-c1nc(CS(=O)(=O)CC(=O)N2CCc3ccccc32)c(C)o1,3.5,-1.3%,-0.4%,18.8,-9.2%,13.5%
COC(=O)c1ccc(OCC2c3cc(OC)c(OC)cc3CCN2C(=O)Cc2ccc(OC)c(OC)c2)cc1 (configuration not stated),·,-9.3%,·,·,-20.3%,·
CC1CCCCN1C(=O)COC(=O)c1ccc2ccccc2n1 (configuration not stated),-23.8,-0.7%,4.3%,20.5,2.4%,6.0%
O=C(Nc1ccc(N2CCOCC2)c(Cl)c1)c1ccccc1Cl,-0.5,3.0%,18.2%,?,-4.9%,4.1%
COc1cccc(Nc2ccc([N+](=O)[O-])c3nonc23)c1,-23.9,-23.0%,14.6µM*,40.5,0.9%,23.1µM*
SMILES,Giardia killer,TGFb inhibitor,HT1080-NT tox,IL1B secr inh,HepG2 tox,HT1080 IDH1KD tx
CCOc1ccccc1N1CC(C(=O)Nc2cc(S(=O)(=O)N3CCOCC3)ccc2OC(C)C)CC1=O (configuration not stated),3.1,-9.5%,7.7%,-25.6,-3.1%,4.2%
O=C1C2CCCN2C(c2ccc(F)cc2)N1c1nccs1 (configuration not stated),-2.8,-20.1%,1.9%,28.4,8.1%,0.7%
Cc1nn(CC(=O)Nc2ccc3c(c2)OCO3)c(C)c1Cl,1.8,?,-12.7%,-15.1,-2.1%,0.4%
COc1ccc2nc(NC(=O)c3ccccc3C(=O)O)sc2c1,-14.9,14.9%,-2.8%,4.2,-2.8%,-3.2%
Cc1ccc(-n2ccnc(NCc3cccs3)c2=O)cc1C,·,?,·,·,0.3%,·
CCc1cccc(CC)c1-n1c(SCC(=O)N2CCc3ccccc3C2)nnc1-c1cccnc1,10.7,-8.0%,?,-57.8*,4.1%,?
COc1ccc(NC(=O)CN(C)C(=O)c2cn(-c3ccccc3)nc2-c2cccs2)cc1,7.7,0.0%,-0.4%,-15.6,-38.5%,-1.8%
CCn1c(SCc2nc3scc(-c4ccccc4)c3c(=O)[nH]2)nnc1-c1cccs1,2.2,?,?,0.6,-1.5%,?
Cc1sc2nc(CN3CCOCC3)nc(NS(=O)(=O)c3cc(Cl)ccc3Cl)c2c1C,2.8,-15.8%,-3.9%,46.2,-8.1%,-1.2%
Cc1noc(/C=C/c2ccccc2F)c1S(=O)(=O)N1CCC(C(=O)Nc2ccc(C#N)cc2)CC1,·,4.47µM*,·,·,-43.5%,·
O=C1NC2(CCCCC2)N=C1c1ccc(F)cc1,-4.3,-18.7%,4.5%,0.0,-0.5%,8.2%
CCOC(=O)C1Nc2ccc(C(F)(F)F)cc2C2c3ccccc3CC12 (configuration not stated),-27.6,?,?,-99.3*,-100.9%,?
CCC1CCCCN1CCCNC(=O)c1ccc(CS(=O)(=O)Cc2ccccc2F)o1 (configuration not stated),0.4,12.7%,-1.4%,-17.2,0.1%,-1.1%
OC(c1ccccc1)(c1ccccc1)C1CCN(CCCOc2ccccc2Cl)CC1,·,·,20.6µM*,?,·,?
CSc1cccc(NC(=O)/C=C/c2ccccc2)c1,2.1,-1.5%,-6.2%,-63.1*,-16.9%,?
CCc1nc2ccc(C(=O)NCCCn3ccnc3)cn2c1N(CC)CCN(C)C,·,6.9%,11.8%,-22.0,-7.6%,10.7%
N#Cc1ccc(Oc2nc(C(N)=O)cc(-c3ccccc3)n2)cc1,2.8,11.8%,6.6%,-11.3,-9.1%,-0.4%
CCc1nc2ccc(C(=O)NCc3ccc4c(c3)OCO4)cn2c1N(CCC(C)C)CCN(C)C,·,?,20.6µM*,-22.5,-35.8%,?
COc1cccc(/C=N/Nc2nc3ccccc3n3cnnc23)c1O,15.3,0.0%,-25.6%,-111.7*,-12.3%,?
